# Only some compounds are listed: those with a hit (about 0.58% of all), similar ones and a draw of the others.
# FadD28 FP inh: M. tuberculosis FadD28 bisubstrate binding inhibition | FadD28 bisubstrate probe binding, fluorescence polarization | inhibition, % at 12.5 µM | actives 0.22% (n = 360,000); in the data active = inhibition above about 8.5%, passing the limit was not always enough
# BH1578 lux ind: inducers of Vibrio cholerae quorum light production without autoinducers; actives 0.16% (n = 350,000); activation, % at 18.7 µM; AID 588436; V. cholerae BH1578 lux reporter, luminescence, 6 h; in the data active = activation mostly above about 9.7%, no sharp cut-off
# Y pestis TopoI: inhibitors of Yersinia pestis topoisomerase I. Y. pestis Topo-I cleavage product accumulation, plate reader. actives 0.064% (n = 360,000). AID 504884. activity, % at 10 µM; in the data active = activity above about 50%, passing the limit was not always enough
# Mtb BioA inh: blocks M. tuberculosis BioA enzyme activity | purified M. tuberculosis BioA enzyme, plate reader | actives 0.096% (n = 360,000) | inhibition, % at 9.99 µM; in the data active = inhibition above about 40%
# TcdB GH inh: inhibitors of Clostridioides difficile toxin B glycohydrolase; P18177; TcdB glycohydrolase enzymatic assay, plate reader; inhibition, % at 9.99 µM; actives 0.24% (n = 350,000); AID 652162; in the data active = inhibition above about 10%
# Numbers without * were called inactive; i = inactive; nt = no result shown; + = active, no number.
SMILES,FadD28 FP inh,BH1578 lux ind,Y pestis TopoI,Mtb BioA inh,TcdB GH inh
N#Cc1cccc(-c2ccc3c(c2)[C@@H]2[C@@H](CCN2C(=O)C2CCCCC2)[C@@H](CO)N3)c1,nt,nt,nt,nt,0
COc1cc(OC)cc(C(=O)NNC(=O)CN2C(=O)NC(C)(c3ccc(C)cc3)C2=O)c1 (stereo not given),-10,0,3,0,14*
COCC(=O)Nc1ccc2c(c1)C(=O)N(C)C[C@@H](OC)[C@@H](C)CN(Cc1ccccc1)[C@@H](C)CO2,nt,nt,nt,0,-1
CCCNC(=O)N1C[C@@H](C)[C@H](OC)CN(C)C(=O)c2ccc(NC(C)=O)cc2OC[C@H]1C,nt,nt,nt,nt,0
COc1ccc(NC(=O)N(C)C[C@@H]2OCCCC[C@H](C)Oc3ccc(NC(=O)Nc4ccc(F)cc4)cc3C(=O)N([C@@H](C)CO)C[C@@H]2C)cc1,nt,nt,nt,-2,-1
Oc1c(Br)cc(Br)cc1Br,-3,-1,3,1,0
CNc1nc(C23CC4CC(CC(C4)C2)C3)cs1,-1,2,9,nt,12*
COc1ccc(S(=O)(=O)N[C@@H]2C=C[C@H](CC(=O)N3CCC(Cc4ccccc4)CC3)O[C@@H]2CO)cc1,nt,nt,nt,1,-1
CC(C)[C@H](NC(=O)c1cccc(S(=O)(=O)N2CCCC2)c1)c1nc2ccccc2[nH]1,0,nt,4,3,nt
CCCC(=O)Nc1ccc2c(c1)C(=O)N(C)[C@@H]1CC[C@@H](CC(=O)NCc3ccccc3)O[C@H]1CO2,nt,nt,nt,10,1
CCCn1nc([N+](=O)[O-])c(C(C#N)c2nc3ccccc3s2)c(Cl)c1=O (stereo not given),26*,i,-3,8,nt
CC(=O)c1ccc(Nc2ccc(-c3ccccc3F)nn2)cc1,-3,-1,1,nt,10*
COC(=O)c1ccc(-c2nc(O)c(C)s2)cc1,0,0,-1,0,0
COc1ccc(NC(=O)Nc2ccc3c(c2)CC(=O)N([C@@H](C)CO)C[C@@H](C)[C@H](CN(C)C(=O)Nc2ccc4c(c2)OCO4)O3)cc1,nt,nt,nt,-2,2
COc1cccc(/C=N/Nc2ncnc3scc(-c4ccccc4)c23)c1O,0,0,67*,nt,nt
Cn1cc(Cl)c(-c2n[nH]c(=S)n2-c2ccc(F)cc2)n1,-4,1,12,nt,1
CSc1ncccc1C(=O)N1CCN(S(=O)(=O)c2cc(C)ccc2C)CC1,-4,0,24,0,-2
CNC(=O)C[C@@H]1CC[C@@H]2[C@H](COc3ccc(NS(=O)(=O)c4ccccc4C)cc3C(=O)N2C)O1,nt,nt,nt,-1,15*
C[C@H](O)C#Cc1ccc2c(c1)O[C@@H](CN(C)CC1CCOCC1)[C@@H](C)CN([C@@H](C)CO)S2(=O)=O,nt,nt,nt,-2,nt
C[C@H](CO)N1C[C@H](C)[C@@H](CN(C)S(=O)(=O)c2cccs2)Oc2ccc(NC(=O)CCCCCC(=O)Nc3ccccc3N)cc2CC1=O,nt,nt,nt,-2,nt
Cc1cccc(NC(=O)CN2C(=O)N/C(=C/c3cc(C)n(-c4ccncc4)c3C)C2=O)c1,11*,-4,5,0,1
Cc1cccc(OCC(=O)Nc2ccccc2N2CCCC2)c1C,-1,1,-7,-1,0
COc1ccc(NC(=S)Nc2nc(CC(=O)Nc3ccccc3OC)cs2)cc1,-7,0,13,3,nt
Cc1ccc(NC(=O)OC(C)N2CCCCC2)cc1NC(=O)OC(C)N1CCCCC1 (stereo not given),-2,1,0,-2,11*
COc1cc(NCc2ccccc2O)c2ncccc2c1,12*,i,-7,-1,1
SMILES,FadD28 FP inh,BH1578 lux ind,Y pestis TopoI,Mtb BioA inh,TcdB GH inh
C[C@@H]1CCCCO[C@H](CN(C)CC2CCCCC2)[C@H](C)CN([C@@H](C)CO)C(=O)c2cc(NC(=O)C3CCCCC3)ccc2O1,nt,nt,nt,0,1
Cc1cccc(C(=O)NC2CCN(CC(=O)Nc3ccc4c(c3)OCO4)CC2)c1,-2,0,-6,2,0
CCCC#Cc1ccc2c(c1)O[C@@H](CN(C)Cc1ccc3c(c1)OCO3)[C@@H](C)CN([C@H](C)CO)S2(=O)=O,nt,nt,nt,-1,-12
CCCCCCCCCCCCCCCC(=O)OC(CC(=O)O)C[N+](C)(C)C (stereo not given),17*,-1,17,18,2
N/C(=N\N=C\c1ccc(O)cc1)c1nonc1N,-2,i,4,nt,28*
Cc1cc(C)c2c(=O)n3c(nc2c1)C(Cc1ccc(O)cc1)NC(=O)c1cc2ccccc2cc1-3 (stereo not given),-4,-2,59*,-2,2
Cc1csc(NC(=O)CSc2nnc(NC(=O)NC(C)(C)C)s2)n1,12*,i,-2,-1,1
Cc1nc(N)sc1-c1csc(Nc2cccc(C(=O)O)c2)n1,23*,0,-15,8,7
CCOc1ccc(N2CC(C(=O)Nc3nnc(Cc4ccc(OC)c(OC)c4)s3)CC2=O)cc1 (stereo not given),-1,0,25,0,1
O=C(C[C@H]1C=C[C@@H](NC(=O)C2CCOCC2)[C@H](CO)O1)NCC1CCCCC1,nt,nt,nt,-1,0
CNC(=O)C[C@H]1CC[C@H]2[C@@H](COC[C@H](O)CN2C(=O)Nc2ccc3c(c2)OCO3)O1,nt,nt,nt,1,nt
O=C(Cc1ccccn1)N[C@H]1CC[C@@H](CC(=O)N2CCCCC2)O[C@H]1CO,nt,nt,nt,0,-2
CN(C)c1nc(NCc2ccccc2)nc(Oc2ccc(=O)[nH]n2)n1,-3,17*,1,0,nt
COc1cccc2c1C(=O)c1c(O)c3c(c(O)c1C2=O)C[C@@](O)(C(C)=O)C[C@@H]3O[C@H]1C[C@H](N)[C@H](O)[C@H](C)O1,68*,0,9,-57,-19
O=C(O)CSC(C(=O)Nc1ccc(Br)cc1)c1ccc(Cl)cc1 (stereo not given),3,0,-1,nt,2
C[C@@H]1CN([C@@H](C)CO)C(=O)c2cc(-c3ccccc3F)cnc2O[C@H]1CN(C)C(=O)c1ccccn1,nt,nt,nt,1,0
O=C(C(Sc1ccccc1)c1ccccc1)N1CCN(c2ccccc2F)CC1 (stereo not given),0,i,55*,-1,nt
CCCNC(=O)C[C@@H]1C[C@@H]2c3cc(NC(=O)Cc4ccncc4)ccc3O[C@@H]2[C@H](CO)O1,nt,nt,nt,-2,nt
CCN(CC)c1ccc(/C=C2\C(=O)c3ccc(C(=O)O)cc3C2=O)cc1,25*,0,-4,nt,nt
Cc1ccc(C)c2nc(Cl)c(C3NC(=O)c4ccccc4N3)cc12 (stereo not given),-1,i,5,nt,10*
Cc1nn(CCc2nn[nH]n2)c2nc(-c3ccc(C4CCCCC4)cc3)cc(C(F)(F)F)c12,14*,0,-2,nt,0
Cc1noc(C)c1S(=O)(=O)Nc1ccc2c(c1)C(=O)N([C@@H](C)CO)C[C@@H](C)[C@@H](CN(C)Cc1ccc(Cl)c(Cl)c1)OCCCC[C@@H](C)O2,nt,nt,nt,2,1
COc1ccc(N2CCN(C(CNC(=O)c3ccc4c(c3)OCO4)c3cccnc3)CC2)cc1 (stereo not given),1,+,-5,0,nt
CNC(=O)C[C@H]1CC[C@@H]2[C@@H](COc3ccc(NC(=O)c4ccc(OC)cc4)cc3C(=O)N2C)O1,nt,nt,nt,7,12*
CCN(C(=O)CN1C(=O)NC2(CCC(C)CC2)C1=O)C1CCCCC1 (stereo not given),-3,i,-2,0,14*

# Screening data: PubChem BioAssay, Broad Institute
